SMN2 splice enh = increases expression of the SMN2 splice variant; HEK293 SMN2-luciferase splicing reporter, luminescence, 30-36 h; Potency, µM (top dose mostly 46.1 µM), hits mostly activators; 2.8% of 210,000 active; AID 1458; note: nearly all actives have a fitted effect of over 55% in size
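qHTS luciferase splicing reporter: luminescence rises when SMN2 exon 7 is included in transfected HEK293 cells. Compound exposure lasted 30-36 h at 37C, with 4.5 mM final sodium butyrate as control, followed by a ONE-Glo read.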
FLuc counter = firefly luciferase modulation, counter-screen for miR-21 project; 6.9% of 360,000 active; purified FLuc, Km substrates, luminescence inhibition; P08659; Potency, µM (highest dose often 57.5 µM), usual class: inhibitors; note: nearly all actives have a fitted effect of over 55% in size
Target sequence (P08659 whole entry, looked up): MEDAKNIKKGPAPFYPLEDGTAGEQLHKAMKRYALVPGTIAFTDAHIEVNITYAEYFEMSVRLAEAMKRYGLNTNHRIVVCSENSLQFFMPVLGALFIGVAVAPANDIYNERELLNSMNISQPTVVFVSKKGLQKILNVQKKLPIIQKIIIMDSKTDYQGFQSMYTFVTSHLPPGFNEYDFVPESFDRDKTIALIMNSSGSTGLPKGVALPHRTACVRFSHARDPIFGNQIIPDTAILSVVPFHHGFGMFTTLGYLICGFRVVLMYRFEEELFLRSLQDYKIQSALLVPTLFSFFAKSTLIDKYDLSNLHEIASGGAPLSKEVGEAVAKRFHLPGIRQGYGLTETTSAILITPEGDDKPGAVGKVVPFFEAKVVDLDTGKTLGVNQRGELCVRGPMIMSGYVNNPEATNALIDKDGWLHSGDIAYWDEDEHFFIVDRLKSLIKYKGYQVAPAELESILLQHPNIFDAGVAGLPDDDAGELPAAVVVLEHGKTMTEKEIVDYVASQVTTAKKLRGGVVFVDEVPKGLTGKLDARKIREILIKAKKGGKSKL
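Purified P. pyralis luciferase, 10 nM final, with Km-level 10 uM D-luciferin and 10 uM ATP in 50 mM Tris acetate pH 7.5, 10 mM Mg acetate, 0.01% Tween-20, 0.05% BSA; 6-point qHTS titration about 60 µM downward; luminescence read.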
Rab9 promoter act = activators of Rab9 promoter. Huh7 Rab9 promoter-luciferase reporter, luminescence, 24 h. Potency, µM (doses to about 9.22 µM), hits mostly activators. 2.8% of 320,000 active; note: nearly all actives have a fitted effect of over 60% in size
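Stable Rab9-luc Huh7, 1500 cells/well, 2 h settle; cmpd in DMSO, 24 h, 37 °C/5% CO2; luciferase reagent 10 min RT; luminescence.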
uPA generation = cell surface uPA generation inhibition | cell surface uPA generation assay, qHTS | Potency, µM (titrated, usually from 38.3 µM), usual class: inhibitors | 0.31% of 330,000 active; active = well fitted inhibition curve with a large enough effect; inconclusive = small, poorly fitted or top-dose-only effect; inactive = no such curve, though single readings can be large or run the other way; tested in mouse RAW 264.7 cells; note: nearly all actives have a fitted effect of over 55% in size
ELG1 genotox = induces genotoxicity in HEK293T cells with luciferase-tagged ELG1 | HEK293T ELG1-luciferase reporter, luminescence, 16 h | Potency, µM (series often up to 46 µM), most hits filed as activators | 1.3% of 330,000 active; note: nearly all actives have a fitted effect of over 60% in size
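ELG1-luciferase HEK293T cells, 2,000/well; compound pinned in; 16 hr, 37 °C, 5% CO2; ONE-Glo, 30 min RT; luminescence on CCD imager.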
NPC1 prom act = activates the NPC1 promoter; Huh7 NPC1 promoter luciferase reporter, 24 h; Potency, µM (titrated, usually from 9.22 µM), actives largely listed as activators; 2.4% of 320,000 active; note: nearly all actives have a fitted effect of over 60% in size
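Quantitative HTS used a cell-based reporter: Huh7 cells stably bearing the NPC1 promoter upstream of luciferase were treated with compounds for 24 h, and promoter activation was read as luminescence.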
Numbers stand for hits; . = inactive; ? = inconclusive; / = no result shown. Compounds with a hit are over-represented: about 7.3% of the library has one in this group of screens. Unless noted, calls come from the whole dose curve; as a rule, active = well fitted curve in the direction sought with a large enough effect; inconclusive = small, poorly fitted or top-dose-only effect, or another doubt; inactive = no such curve, though single readings can be large; an effect the other way counts as inactive or inconclusive.

SMILES | SMN2 splice enh | FLuc counter | Rab9 promoter act | uPA generation | ELG1 genotox | NPC1 prom act
N#Cc1ccccc1CSc1nnc(-c2ccc(Br)cc2)o1 | ? | 1.2µM | / | / | / | /
CCCS(=O)(=O)N1CCC(N2CCN(Cc3ccc(F)cc3)C(=O)C2=O)CC1 | / | . | / | / | / | /
Cc1cccc(CNC(=O)Cc2csc3ccccc23)c1 | . | ? | / | / | / | /
CC(=O)c1ccc(NC(=O)CN2C(=O)CCc3cc(S(=O)(=O)N4CCC(C)CC4)ccc32)cc1 | / | . | / | / | / | /
CCN(CC)c1ccc(N=C2C(=O)Nc3ccccc32)cc1 | / | 6.7µM | . | . | . | .
COc1ccc(Br)cc1C(=O)Nc1ccc(C(=O)O)cc1 | . | . | . | . | . | .
COc1ccccc1OCC(=O)Nc1ncc(C)s1 | / | 2.4µM | 1.8µM | ? | ? | 1.6µM
CCOc1ccc(-c2cc(N3C(=O)Nc4ccccc4N3O)n[nH]2)cc1 | . | 6.75µM | . | . | . | .
CCOc1ccc(/C=N/NC(=O)c2[nH]ncc2Br)c(O)c1 | 3.5µM | 2.1µM | ? | . | ? | ?
Cc1cc(/C=C2\SC(=S)NC2=O)c(C)n1C1CC1 | . | 6.7µM | ? | / | . | ?
CC(C)c1onc(C(=O)Nc2ccc3c(c2)OCO3)c1[N+](=O)[O-] | / | 27µM | . | . | ? | .
COc1ccc(CCNc2nc(SCc3ccccc3F)nc3ccccc23)cc1OC | / | . | / | / | / | /
Cc1oc2ncn(CC(C)C)c(=O)c2c1C(=O)Nc1cc(F)ccc1F | / | . | / | / | / | /
COc1ccc(CCNC(=O)c2ccc3c(c2)nc2n3CCCCC2)cc1OC | / | . | / | / | / | /
CC(C)OC(=O)CC(=O)CSc1nc2c(cc1C#N)CCC2 | . | 19µM | . | . | . | .
Cc1ccccc1Nc1nc(N)nc(CSc2nnnn2C)n1 | 13µM | ? | 2.5µM | ? | ? | 3.5µM
O=C(COC(=O)Cc1ccccc1F)NC(=O)NC1CCCC1 | / | / | / | . | . | /
CC(C)c1ccc2[nH]c3nc(SCC(=O)N4CCOCC4)nnc3c2c1 | ? | 6.7µM | . | . | . | .
CC(=O)Nc1ccc(NC(=O)c2ccc(-c3ccccc3Cl)o2)cc1 | / | . | ? | . | ? | .
CCOC(=O)C1CCN(C(=O)CSCc2nc(-c3ccc(OCC)cc3)oc2C)CC1 | . | ? | . | . | 21µM | .
COc1ccc(-c2coc3cc(OC4OC(CO)C(O)C(O)C4O)ccc3c2=O)cc1 (centres undefined) | / | 11µM | 1.6µM | ? | 8.2µM | 1.6µM
Nc1ncccc1OCc1ccc(Br)cc1 | ? | 17µM | 2.2µM | . | . | ?
Cc1ccc(OCC(=O)Nc2cccc(O)c2)cc1C | . | 5.36µM | ? | . | ? | ?
COc1cccc(CC(NC(C)=O)C(=O)NC2CCN(C(=O)Nc3ccc(C)cc3)CC2)c1 (centres undefined) | / | . | . | . | . | .
CN1CCc2c(sc3c2C(=O)NC(c2ccccc2)N3)C1 (centres undefined) | . | ? | . | . | . | .
SMILES | SMN2 splice enh | FLuc counter | Rab9 promoter act | uPA generation | ELG1 genotox | NPC1 prom act
COc1ccc(-c2nc3cc([N+](=O)[O-])ccc3o2)cc1 | / | 0.48µM | 1.6µM | . | ? | 2.5µM
CCOc1ccc(NC(=O)Cn2cncc2-c2ccc([N+](=O)[O-])cc2)cc1 | . | . | . | . | ? | .
CCN(CC)C(=O)c1cn(-c2ccccc2)nc1-c1ccc2c(c1)OCCO2 | . | . | . | . | . | .
O=C(Nc1c(C(=O)c2ccc(F)cc2)oc2ccccc12)c1cc(-c2ccccc2)on1 | / | . | / | / | / | /
Cc1noc(C)c1C(=O)Nc1sc(C)c(-c2ccccc2)c1C#N | . | . | . | . | . | .
COc1cccc(OC)c1C(=O)Nc1nnc(C)s1 | . | . | / | / | / | /
Cc1ccc(-n2ncc3c(N4CCCCCC4)ncnc32)cc1C | / | 0.27µM | / | / | / | /
Cc1cc2c3ccccc3ncn2n1 | / | . | . | . | . | .
Nc1nc(NCCCN2CCOCC2)nc(NCc2ccccc2)c1[N+](=O)[O-] | / | . | . | . | . | .
C=CCn1c(NCc2ccc(OC)cc2)nc2ccccc21 | / | ? | . | . | . | .
O=C(CN1C(=O)c2ccccc2S1(=O)=O)NCc1c(F)cccc1F | / | . | . | . | . | .
